Source: PubChem BioAssay (EPA / NIEHS)
Inconclusive results are not listed. Activity calls are given as the source filed them. The calls were made as follows, unless noted: active = hit-call score of the fitted dose curve at least 0.9, where 1 is the maximum; inconclusive = response in the unintended direction; inactive = score below 0.9.

Columns and labels:
[1] = read-out: UDP glucuronosyltransferase (UGT1A1), UGT1A1 (gene 54658); test: LTEA_HepaRG_UGT1A1: Life Technologies and Expression Analysis (LTEA) Assay for UDP glucuronosyltransferase (UGT1A1) using HepaRG (AID 2283538; active = hit-call score of the fitted dose curve at least 0.9, where 1 is the maximum; inactive = score below 0.9); details: mRNA level, 48 h; actives raise or lower the signal
In short: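 Differentiated human HepaRG cells in serum-free induction medium were exposed in duplicate for 48 h to eight half-log concentrations up to 100 uM in 0.5% DMSO. UGT1A1 mRNA was quantified by TaqMan qRT-PCR, normalized to ACTB, GAPDH and POLR2A, and fitted bidirectionally against DMSO.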

[2] = read-out: UDP glucuronosyltransferase (UGT1A6), UGT1A6 (gene 54578); test: LTEA_HepaRG_UGT1A6: Life Technologies and Expression Analysis (LTEA) Assay for UDP glucuronosyltransferase (UGT1A6) using HepaRG (AID 2283539; active = hit-call score of the fitted dose curve at least 0.9, where 1 is the maximum; inactive = score below 0.9); details: mRNA level, 48 h; actives raise or lower the signal
In short: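 Expression was quantified by TaqMan qRT-PCR on Fluidigm arrays with ACTB/GAPDH/POLR2A normalization and bidirectional fitting against 0.5% DMSO. HepaRG cells (~100,000/well) were treated in duplicate for 48 h at eight half-log concentrations up to 100 uM in serum-free induction medium.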

[3] = read-out: X-box binding protein 1 (XBP1), XBP1 (gene 7494); test: LTEA_HepaRG_XBP1: Life Technologies and Expression Analysis (LTEA) Assay for X-box binding protein 1 (XBP1) using HepaRG (AID 2283540; active = hit-call score of the fitted dose curve at least 0.9, where 1 is the maximum; inactive = score below 0.9); details: mRNA level, 48 h; actives raise or lower the signal
In short: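 XBP1 transcript by qRT-PCR (housekeeping-normalized: ACTB, GAPDH, POLR2A) after 48 h chemical treatment of HepaRG cells, 8-point half-log series topping at 100 uM, vehicle 0.5% DMSO. Gain and loss of signal fitted relative to DMSO.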

[4] = LTEA_HepaRG_LDH_cytotoxicity: Cytotoxicity Assessment in the Life Technologies and Expression Analysis (LTEA) Assay (AID 2283563);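 as to AC50: LDH activity released into spent culture medium as a marker of cell death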
In short: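 LDH release into culture medium read after 48 h chemical treatment of HepaRG cells. Duplicate wells, eight-point half-log series topping at 100 uM, 0.5% DMSO vehicle and baseline.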

[5] = ATG_XTT_Cytotoxicity: Cytotoxicity Assessment in the Attagene TRANS-FACTORIAL HepG2 Assay (AID 2283584)
In short: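 Viability endpoint from XTT after 24 h chemical exposure of reporter-transfected human HepG2 liver cells; signal loss fitted relative to DMSO negative control.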

[6] = Tanguay_ZF_120hpf_MORT_legacy: (Legacy) Oregon State University Tanguay Lab 120 Hour Post-fertilization zebrafish Assay for Mortality (AID 2283633);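 as to AC50: fitted as increase in binary mortality versus DMSO negative control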
In short: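 Static waterborne exposure from 6 to 120 hpf at 28C of single dechorionated wild-type (5D) embryos per well, 0.64% DMSO final. Death recorded present/absent by brightfield at 24 and 120 hpf.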

[7] = Tanguay_ZF_120hpf_YSE_legacy: (Legacy) Oregon State University Tanguay Lab 120 Hour Post-fertilization zebrafish Assay for Yolk Sac Edema (AID 2283634);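 as to AC50: actives raise the incidence of yolk sac edema above the DMSO baseline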
In short: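 Presence or absence of yolk sac edema was recorded at 120 hpf in surviving larvae. These were wild-type Tropical 5D embryos, chorion removed at 4 hpf, held in static exposure at 28C from 6 hpf with 0.64% DMSO vehicle.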

[8] = Tanguay_ZF_120hpf_AXIS_legacy: (Legacy) Oregon State University Tanguay Lab 120 Hour Post-fertilization zebrafish Assay for Body Axis Malformation (AID 2283635)
In short: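 Binary scoring of axis defects at 120 hpf under brightfield, fitted positive versus DMSO. Tropical 5D embryos, chorion removed by pronase at 4 hpf, were singly exposed in sealed, dark plates at 28C from 6 hpf; DMSO 0.64% final.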

[9] = Tanguay_ZF_120hpf_EYE_legacy: (Legacy) Oregon State University Tanguay Lab 120 Hour Post-fertilization zebrafish Assay for Eye Malformation (AID 2283636);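 also: binary presence or absence of eye malformation scored by brightfield in 120 hpf larvae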
In short: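 Dechorionated Tropical 5D zebrafish embryos, one per well from 6 hpf, static exposure to 120 hpf at 28C, 0.64% DMSO. Eye malformation scored present/absent by brightfield; dead embryos not scored.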

[10] = Tanguay_ZF_120hpf_SNOU_legacy: (Legacy) Oregon State University Tanguay Lab 120 Hour Post-fertilization zebrafish Assay for Snout Malformation (AID 2283637)
In short: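 Dechorionated tropical 5D wild-type zebrafish embryos exposed statically from 6 to 120 hpf at 28C, one per well, in 0.64% DMSO. Snout malformation scored as present/absent by brightfield at 120 hpf; dead embryos not scored.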

[11] = Tanguay_ZF_120hpf_OTIC_legacy: (Legacy) Oregon State University Tanguay Lab 120 Hour Post-fertilization zebrafish Assay for Otic Vesicle Malformation (AID 2283639)
In short: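 Tropical 5D wild-type zebrafish embryos were exposed statically in sealed, foil-covered plates at 28C until 120 hpf, with 0.64% (vol/vol) DMSO final. Otic vesicle malformation was scored present/absent by brightfield microscopy, with DMSO as baseline.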

[12] = target: Cellular tumor antigen p53 (Homo sapiens) (UniProt P04637); test: TOX21_p53_BLA_p2_ratio: Tox21 HCT-116 p53 Agonism Beta-lactamase Assay, Ratio, Phase 2 (AID 2283592)
In short: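 Gain-of-signal p53 agonism was scored from the beta-lactamase FRET ratio (460/530 nm, 405 nm excitation) in HCT116 cells treated 16 h at 37C, 5% CO2, with DMSO serving as negative control and baseline.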

[13] = TOX21_p53_BLA_p3_viability: Viability Assessment in the Tox21 HCT-116 p53 Agonism Beta-lactamase Assay, Phase 3 (AID 2283593);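 also: cells exposed to compound for 16 h before reading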
In short: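 HCT116 cells, 4000/well, dosed 5 h after plating by pin transfer (217-fold dilution from DMSO stock) and incubated 16 h at 37C, 5% CO2. Viability read as ATP luminescence with CellTiter-Glo after 30 min at room temperature.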

[14] = target: Cellular tumor antigen p53 (Homo sapiens) (UniProt P04637); test: TOX21_p53_BLA_p3_ratio: Tox21 HCT-116 p53 Agonism Beta-lactamase Assay, Ratio, Phase 3 (AID 2283596)
In short: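 HCT116 p53-bla cells (4000/well) given compound in DMSO (217-fold dilution) after 5 h, incubated 16 h at 37C. CCF4-AM substrate 2 h at room temperature; 460/530 nm emission ratio, gain fitted against DMSO.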

[15] = target: Cellular tumor antigen p53 (Homo sapiens) (UniProt P04637); test: TOX21_p53_BLA_p5_ratio: Tox21 HCT-116 p53 Agonism Beta-lactamase Assay, Ratio, Phase 5 (AID 2283599)
In short: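 HCT-116 p53-bla cells (4000/well) plated 5 h, dosed with compound (217-fold DMSO dilution) for 16 h at 37 C; CCF4-AM substrate 2 h at room temperature. Activity is the 460/530 nm emission ratio (405 nm excitation), fitted in gain-of-signal direction versus DMSO.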

[16] = TOX21_p53_BLA_p5_viability: Viability Assessment in the Tox21 HCT-116 p53 Agonism Beta-lactamase Assay, Phase 5 (AID 2283600)
In short: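 After the 460/530 nm beta-lactamase measurement, the wells received an ATP-detection luciferase reagent; signal was read 30 min later at RT. Compound treatment lasted 16 h on cells pre-incubated 5 h post-seeding.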

[17] = target: Cellular tumor antigen p53 (Homo sapiens) (UniProt P04637); test: TOX21_p53_BLA_p4_ratio: Tox21 HCT-116 p53 Agonism Beta-lactamase Assay, Ratio, Phase 4 (AID 2283601)
In short: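 HCT-116 p53 beta-lactamase reporter cells (4000/well) preincubated 5 h, then compound (217-fold dilution of DMSO stock) for 16 h at 37C. CCF4-AM substrate added 2 h at room temperature; 460/530 nm emission ratio fitted upward versus DMSO.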

[18] = Tanguay_ZF_120hpf_JAW_legacy: (Legacy) Oregon State University Tanguay Lab 120 Hour Post-fertilization zebrafish Assay for Jaw Malformation (AID 2283638)
In short: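 Binary jaw-malformation call at 120 hpf by brightfield microscopy. Embryos (Tropical 5D strain, chorion removed at 4 hpf) were dosed statically at 6 hpf, one per well, at 28C with 0.64% DMSO. Embryos that died were not scored.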

[19] = TOX21_p53_BLA_p2_viability: Viability Assessment in the Tox21 HCT-116 p53 Agonism Beta-lactamase Assay, Phase 2 (AID 2283591);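 also: compound exposure lasted 16 h at 37 °C; actives lower the ATP signal meaning cytotoxicity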
In short: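 HCT116 p53-bla cells, 4000/well, dosed after 5 h plating (217-fold dilution of DMSO stocks) and incubated 16 h at 37C. Viability taken as cellular ATP by CellTiter-Glo luminescence after 30 min RT; signal loss marks cytotoxicity.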

[20] = TOX21_p53_BLA_p4_viability: Viability Assessment in the Tox21 HCT-116 p53 Agonism Beta-lactamase Assay, Phase 4 (AID 2283597);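 also: hits lower the luminescence signal meaning cytotoxicity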
In short: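 Following a 16 h exposure at 37C, the treated HCT116 wells were first read for the FRET ratio. They were then lysed with CellTiter-Glo, and ATP luminescence was recorded after 30 min at room temperature.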

Measured: AC50

Chain of Cellular tumor antigen p53 (Homo sapiens) (P04637 whole entry, looked up): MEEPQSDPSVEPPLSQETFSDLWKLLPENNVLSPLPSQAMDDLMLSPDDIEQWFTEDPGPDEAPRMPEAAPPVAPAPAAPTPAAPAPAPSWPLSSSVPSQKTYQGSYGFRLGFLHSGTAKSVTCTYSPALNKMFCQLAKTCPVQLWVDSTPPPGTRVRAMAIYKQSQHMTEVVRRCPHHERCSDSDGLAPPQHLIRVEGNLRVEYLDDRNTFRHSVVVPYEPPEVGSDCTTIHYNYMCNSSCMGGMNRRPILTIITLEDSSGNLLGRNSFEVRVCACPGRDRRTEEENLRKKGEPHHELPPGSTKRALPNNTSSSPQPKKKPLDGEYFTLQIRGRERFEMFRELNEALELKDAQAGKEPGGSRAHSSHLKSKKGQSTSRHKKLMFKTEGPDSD

CC(CO)OC(C)CO (centres undefined) (tested in a mixture with another compound)
inactive: [1] | [2] | [3] | [4] | [5] | [6] | [7] | [8] | [9] | [10] | [11]

CC1(C)CC(N=C=O)CC(C)(CN=C=O)C1 (centres undefined)
inactive: [1] | [2] | [3] | [4] | [5] | [12] | [13] | [14] | [15] | [16] | [17] | [6] | [7] | [8] | [10] | [18] | [11]

CN[C@H]1CC[C@@H](c2ccc(Cl)c(Cl)c2)c2ccc(S(N)(=O)=O)cc21
active: [1] 37 µM | [2] 74.2 µM | [4] 36.9 µM | [19] 78.4 µM | [12] 87 µM | [13] 71.7 µM | [14] 86.1 µM | [20] 61.9 µM | [16] 85.5 µM | [17] 86.1 µM
inactive: [3] | [6] | [7] | [8] | [10] | [18] | [11]

CCCCCCCCCCC
inactive: [1] | [2] | [3] | [4] | [5] | [19] | [12] | [14] | [17] | [6] | [7] | [8] | [9] | [10] | [18] | [11]

Cc1ccc2ncccc2c1
inactive: [1] | [2] | [3] | [4] | [5] | [12] | [14] | [15] | [16] | [17] | [6] | [7] | [8] | [9] | [10] | [18] | [11]

C=CCc1ccc(O)c(OC)c1
inactive: [1] | [2] | [3] | [4] | [19] | [12] | [13] | [14] | [15] | [16] | [17] | [6] | [7] | [8] | [9] | [10] | [18] | [11]

C=CCOC(=O)c1ccccc1C(=O)OCC=C
inactive: [1] | [2] | [3] | [4] | [5] | [19] | [12] | [14] | [16] | [17] | [8] | [9] | [10] | [18] | [11]
active: [6] 13.9 µM | [7] 30.9 µM

CCCCCCC(=O)OCC
inactive: [1] | [2] | [3] | [4] | [5] | [12] | [14] | [17] | [6] | [8] | [9] | [10] | [11]

O=C(N[C@@H](Cc1ccccc1)[C@@H](O)C(=O)N1C[C@@H](O)[C@@H](O)C1)c1cc2cc(Cl)ccc2[nH]1
inactive: [1] | [2] | [4] | [19] | [12] | [13] | [14] | [16] | [17] | [6] | [7] | [8] | [9] | [10] | [18] | [11]
active: [3] 50 µM | [20] 71 µM

CCOC(=O)CCC(=O)OCC
inactive: [1] | [2] | [3] | [4] | [5] | [19] | [12] | [14] | [15] | [16] | [17] | [6] | [7] | [8] | [9] | [10] | [18] | [11]

CCc1c(C(=O)NN2CCCCC2)nn(-c2ccc(Cl)cc2Cl)c1-c1ccc(Br)cc1
inactive: [12] | [14] | [15] | [16] | [17] | [6] | [7] | [8] | [9] | [10] | [18] | [11]
active: [1] 58.1 µM | [2] 73.6 µM | [3] 74.9 µM | [4] 61.6 µM | [19] 5.6 µM | [13] 9.14 µM

FC(F)(F)C(F)(F)C(F)(F)C(F)(F)C(F)(F)C(F)(F)CCI
inactive: [1] | [2] | [3] | [4] | [5] | [12] | [13] | [14] | [6] | [7] | [8] | [9] | [10] | [18]

O=C(OCCCCCOC(=O)c1ccccc1)c1ccccc1
inactive: [2] | [4] | [5] | [12] | [13] | [14] | [16] | [17] | [6] | [7] | [8] | [9] | [10] | [18] | [11]
active: [1] 1.07 µM | [3] 0.761 µM

COc1cc(-c2nc(NC(=O)c3cc4cc(C)cc(C)c4n3CC(=O)O)sc2CCC2CCCCC2)c(OC)cc1Cl
inactive: [6] | [7] | [8] | [9] | [10] | [18] | [11]
active: [1] 7.32 µM | [2] 7.34 µM | [3] 19.6 µM | [4] 9.05 µM | [19] 1.65 µM | [12] 2.2 µM | [13] 5.1 µM | [14] 7.74 µM | [20] 2.1 µM | [15] 9.04 µM | [16] 3.51 µM | [17] 3.39 µM

CCCCCCCCCCCCCCCCCC(=O)O
inactive: [1] | [2] | [3] | [4] | [5] | [6] | [7] | [8] | [9] | [10] | [18] | [11]

NCCO
inactive: [1] | [2] | [3] | [4] | [12] | [14] | [17] | [6] | [7] | [8] | [9] | [10] | [18]

NCC1(Cc2noc(=O)[nH]2)CCCCC1
active: [2] 0.226 µM
inactive: [1] | [3] | [4] | [12] | [13] | [20] | [17] | [6] | [7] | [8] | [9] | [10] | [18]
